# Experimental data taken from patent publication US20150152398, “Endoribonuclease and Methods of Use Thereof” (The Regents of the University of California, published 2015).
# Biological target: T1, TtCas6A R129A (Thermus thermophilus HB8, R129A)
# T1 chain: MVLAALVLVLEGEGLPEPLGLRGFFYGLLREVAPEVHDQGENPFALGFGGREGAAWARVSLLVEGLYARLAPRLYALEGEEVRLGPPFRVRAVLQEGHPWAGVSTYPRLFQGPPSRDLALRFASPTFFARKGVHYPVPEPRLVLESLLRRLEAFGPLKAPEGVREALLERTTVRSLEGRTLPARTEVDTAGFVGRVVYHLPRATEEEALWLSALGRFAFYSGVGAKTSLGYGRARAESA
# Assay: EMSA; Kd in FIG. 24D only
# Settings: chain copies: 2 inferred; label: 5'-32P (EMSA); hairpin; ssRNA
# Text: FIG. 22 illustrates that TtCas6A and TtCas6B both cleave repeats R1 and R3 and retain their cleaved products. (A) Sequences and predicted secondary structures of T. thermophilus CRISPR repeats. Sites of cleavage are indicated with blue arrows. TtCas6e (TTHB192) cleaves repeat R2, while TtCas6A (TTHA0078) and TtCas6B (TTHB231) both cleave repeats R1 and R3. (B) Cleavage product binding affinities of TtCas6A and TtCas6B enzymes. Maltose binding protein (MBP)-fused TtCas6A or TtCas6B were bound to in 5′-radiolabelled, vitro transcribed R1 and R3 RNAs. Bound and unbound fractions were resolved by electrophoresis on a native polyacrylamide gel and visualized by phosphorimaging. The data for these and all subsequent binding assays were fit with standard binding isotherms (solid line). Error bars on each data point denote standard error of the mean (SEM) from three independent experiments. (C) Experiments to confirm single turnover. RNA cleavage assays were carried out at indicated protein:RNA ratios. RNA cleavage was monitored using denaturing polyacrylamide gel electrophoresis. The data from these and all subsequent endoribonuclease activity assays were fit with single exponential curves to yield first-order rate constants. (Top to bottom: FIG. 22A, SEQ ID NOs: 1, 2, 55).
# To test the importance of the stem sequence for substrate RNA recognition by TtCas6A, a series of EMSAs was performed using R1 repeat-derived RNAs that carried single base pair substitutions (C-G→A-U). All mutant RNAs contained the complete 5′ segment and additional two nucleotides downstream of the cleavage site. Compared to the wild-type RNA, substitution of any of the four C-G base pairs in the stem led to about five-fold decrease in affinity (FIG. 24C). This is consistent with the observation that the lower three C-G base pairs are specifically read out by Arg129. The binding defect observed upon mutation of the closing (uppermost) base pair could be due to loss of stability of the stem-loop structure, which is determined by the closing base-pair (Serra et al, 1993). To further investigate the protein determinants of RNA binding, we tested the TtCas6A mutants H37A and R129A and performed binding assays using substrates R1 and R3 (FIG. 24D).
row,Sequence,binding signal
1,GUUGCAAGGGAUUGAGCCCCGUAAGGGGAUUGCGAC,~260 fold lower affinity than WT
2,GUUGCAAACCUCGUUAGCCUCGUAGAGGAUUGAAAC,~290 fold lower affinity than WT
